Measurements published in PubChem BioAssay AID1159580 (chemical genetic matrix, 2015).
About 2,000 (36%) of roughly 5,500 compounds were called active. Inconclusive results (about 18%) are left out. Rule as the data show it: active = normalized growth mostly below about 0.91 (no sharp cut-off); inconclusive = no clear call, values can overlap the other calls; inactive = mostly above about 0.92. This is one part of the list.

Test: chemical genetic growth profiling, strain panel (AID 1159580);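 also: tested at 20 µM; growth read once vehicle control cultures reached saturation at 30 °C; 1 = growth at the plate median or of vehicle wells; lower values mean less growth of the strain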
Settings: growth OD

Measured: normalized growth

CN(C)C=Nc1ncccc1OCc1ccc(Cl)c(Cl)c1
active: S. cerevisiae deletion strains, locus YHR030C, strain SLT2, hits give low values 0.47 | S. cerevisiae deletion strains, locus YLR085C, strain ARP6, hits give low values 0.722 | S. cerevisiae deletion strains, locus YNL298W, strain CLA4 (second series), hits give low values 0.788 | S. cerevisiae deletion strains, locus YOL006C, strain TOP1, hits give low values 0.563 | S. cerevisiae strains, strain wild type, hits give low values 0.878
inactive: S. cerevisiae deletion strains, locus YAL013W, strain DEP1, hits give low values 0.973 | S. cerevisiae deletion strains, locus YBR229C, strain ROT2, hits give low values 0.989 | S. cerevisiae deletion strains, locus YCL061C, strain MRC1, hits give low values 0.945 | S. cerevisiae deletion strains, locus YDL101C, strain DUN1, hits give low values 0.951 | S. cerevisiae deletion strains, locus YDR150W, strain NUM1, hits give low values 0.851 | S. cerevisiae deletion strains, locus YEL061C, strain CIN8, hits give low values 0.951 | S. cerevisiae deletion strains, locus YGR078C, strain PAC10, hits give low values 0.964 | S. cerevisiae deletion strains, locus YGR229C, strain SMI1, hits give low values 0.967 | S. cerevisiae deletion strains, locus YHR087W, strain rtc3, hits give low values 1.04 | S. cerevisiae deletion strains, locus YJL187C, strain SWE1, hits give low values 0.959 | S. cerevisiae deletion strains, locus YJR043C, strain POL32, hits give low values 0.951 | S. cerevisiae deletion strains, locus YJR075W, strain HOC1, hits give low values 1 | S. cerevisiae deletion strains, locus YLR039C, strain RIC1, hits give low values 1.05 | S. cerevisiae deletion strains, locus YLR058C, strain SHM2 (second series), hits give low values 1 | S. cerevisiae deletion strains, locus YLR262C, strain YPT6, hits give low values 1.05 | S. cerevisiae deletion strains, locus YML094W, strain GIM5, hits give low values 0.923 | S. cerevisiae deletion strains, locus YMR219W, strain ESC1, hits give low values 0.987 | S. cerevisiae deletion strains, locus YMR263W, strain SAP30, hits give low values 0.963 | S. cerevisiae deletion strains, locus YNL153C, strain GIM3, hits give low values 0.94 | S. cerevisiae deletion strains, locus YNL322C, strain KRE1, hits give low values 0.978 | S. cerevisiae deletion strains, locus YNR030W, strain Alg12, hits give low values 0.926 | S. cerevisiae deletion strains, locus YPL055C, strain LGE1, hits give low values 0.995 | S. cerevisiae deletion strains, locus YPL241C, strain CIN2, hits give low values 0.888 | S. cerevisiae deletion strains, locus YPR135W, strain CTF4, hits give low values 0.756
